Compounds with a hit are over-represented: about 2.7% of the library has one in this group of screens.
TRPM1 prom inh – reduces MITF-dependent TRPM1 promoter luciferase signal | SK-MEL-5 TRPM1 promoter luciferase, 24 h | inhibition, % at 12.5 µM | 0.83% of 330,000 active;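 active means mean inhibition across replicates of 60% or more, whatever share of single replicates reaches that level; inconclusive means some that reach 60%, reason not given; inactive means mean inhibition across replicates below 60%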
CF NFkB inh – blocks PAF-induced NF-kB reporter in cystic fibrosis cells | KKLEB NF-kB-GFP reporter, GFP fluorescence overnight | inhibition, % at 5 µM | 0.86% of 360,000 active | AID 588850;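 active means at least 50% inhibition at 5 µM, scaled per plate between neutral and stimulator controls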;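 further: PAF is a Pseudomonas aeruginosa culture filtrate used as stimulus; plate controls were PAF-stimulated DMSO wells for no effect and unstimulated DMSO wells for full effect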
Peg3 prom inh-1 – inhibitors of Peg3 promoter; 1.7% of 360,000 active; inhibition, % at 20 µM; HeLa PEG-Prom luciferase reporter, luminescence, overnight;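 active means inhibition of at least 50% at 20 µM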
HIF-2a block – inhibitors of HIF-2a. 786-0 RCC cells HIF-2a reporter, luciferase luminescence, overnight. inhibition, % at 18.8 µM. 0.72% of 360,000 active;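 active means inhibition of the luminescence signal of 40% or more relative to plate controls, in a single-dose primary screen at 18.75 µM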
KKLEB tox – reduces viability of KKLEB cystic fibrosis airway cells; KKLEB CF airway cells viability, ATPlite luminescence, overnight; hits give low values; cells stimulated with P. aeruginosa culture filtrate; activity change (cytotoxicity), % at 5 µM; 0.36% of 360,000 active; AID 602141;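 active means corrected activity change at or below -50% at 5 µM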
Shn3 inh set2 – Schnurri-3 reporter inhibition in Clone20 osteoblasts | Clone20 osteoblast Shn3 3'UTR firefly luciferase, 24 h | inhibition, % at 12.5 µM | 0.52% of 360,000 active;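 active means mean inhibition of at least 75% with every replicate also reaching 75%; inconclusive means mean inhibition at least 75% but some replicate below; inactive means mean inhibition below 75%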;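 further: 0% = median of neutral control wells and 100% = pilot-screen positive control compound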
Peg3 prom inh-2 – Peg3 promoter inhibition confirmation; shares compounds with Peg3 prom inh-1; HeLa PEG-Prom luciferase reporter, luminescence, overnight; inhibition, % at 20 µM; 84% of 1,300 active; AID 602417;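 active means at 20 µM dose, 40% or more inhibition averaged across four replicates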
An asterisk follows results filed as active; ? = inconclusive; . = no result shown.

SMILES | TRPM1 prom inh | CF NFkB inh | Peg3 prom inh-1 | HIF-2a block | KKLEB tox | Shn3 inh set2 | Peg3 prom inh-2
CCc1nc2ccc(C(=O)N3CCNC(=O)C3)cn2c1N(C)CCC(C)C | . | 3 | -2 | -4 | 19 | -21 | .
COc1ccc(-c2ccc3[nH]c4c(c3c2)CCN2C[C@@H]([C@H](C)O)[C@@H](N(C)C(=O)Nc3cc(Cl)cc(Cl)c3)C[C@@H]42)cc1 | . | 1 | 64* | 9 | 1 | 20 | 61*
O=C(c1ccoc1)N1CCN(c2cc(-c3ccccc3)nc3cc(-c4ccccc4)nn23)CC1 | . | 1 | 68* | -19 | 4 | 75 | 70*
O=Nc1c(-c2c(O)[nH]c3cc(Br)ccc23)[nH]c2ccccc12 | -5 | 107* | 101* | -17 | -8 | -50 | 98*
CNC(=O)C(=O)NCCN1CCN(C(=O)c2ccc([N+](=O)[O-])cc2)CC1 | -1 | 4 | 10 | 5 | 7 | -2 | .
CC(C)C[C@@H](CN1CCC[C@@H]1CN1C(=S)NC[C@@H]1Cc1ccccc1)N1C[C@H](Cc2ccc(O)cc2)N(CC2CCCCC2)C1=S | . | 23 | -12 | -1 | -10 | -64 | .
COC(=O)CSC1=NS(=O)(=O)c2ccccc21 | 53 | 7 | 74* | -21 | 2 | -4 | 80*
NC(N)=N/N=C/c1ccc(Cl)cc1Cl | 13 | 12 | 69* | -46 | -22 | 15 | 83*
N=c1n(CCN2CCCCC2)c2ccccc2n1CC(O)c1ccc(Cl)c(Cl)c1 (centres undefined) | ? | 22 | 117* | -6 | -14 | 7 | 100*
CCOC(=O)[C@]12CCC=C1N(Cc1ccco1)C(=O)[C@H](CC(=O)NCCCN1CCCC1=O)C2 | . | . | . | 4 | . | . | .
Cc1ccc(C)c(C(O)c2ncc(-c3ccc(C(F)(F)F)cc3)[nH]2)c1 (centres undefined) | . | 5 | 21 | 7 | -2 | -7 | .
Cc1ccccc1NC(=O)CSc1nc(=O)n(CCN2CCOCC2)c2c1CCCC2 | 10 | -4 | 10 | 12 | 2 | -22 | .
Cc1ccc(C)c(SCC(=O)N(C)CC(=O)Nc2ccc(N3CCOCC3)cc2)c1 | -7 | -2 | 11 | 12 | 1 | 13 | .
Clc1ccc(-c2nnc(Sc3nc4ccccc4o3)c3ccccc23)cc1 | -22 | 42 | 25 | 24 | -18 | -24 | .
Cc1cccc2c1-c1sc(C(=O)NCCCN3CCCC(C)C3)cc1CO2 (centres undefined) | 7 | 9 | 76* | -10 | -14 | -4 | 99*
NC(c1ccccc1)c1csc(NC(=O)NCCc2ccccc2)n1 (centres undefined) | . | -16 | 10 | -2 | 2 | -1 | .
CCN1C(=O)c2ccc(C(=O)NCc3ccco3)cc2C1=O | 8 | 6 | 15 | 12 | 6 | 7 | .
COc1ccc(Nc2c3c(nc4ccccc24)CCC3)c(OC)c1 | 21 | 6 | 23 | 25 | -9 | 50 | .
COc1ccccc1N1CCN(C(=O)c2sc3ncnc(N4CCN(c5ccccn5)CC4)c3c2C)CC1 | 16 | 12 | 84* | 7 | -22 | 35 | 74*
COc1ccc(S(=O)(=O)N2Cc3ccccc3CC2C(=O)O)cc1 (centres undefined) | 8 | -3 | 10 | 8 | 14 | 7 | .
Cc1ccc(C)c(CN2CCC(CNC(=O)Nc3ccc(F)c(Cl)c3)CC2)c1 | 37 | 16 | 68* | 8 | -15 | 15 | 98*
CCN(Cc1cnn(C)c1)Cc1nc(C(c2ccccc2)c2ccccc2)no1 | -2 | 0 | 4 | 7 | 1 | 2 | .
O=C(CN1CCCC1)Nc1ccc(-c2nc3cc(NC(=O)CN4CCCC4)ccc3o2)cc1 | 58 | 1 | 71* | -101 | -2 | 9 | 92*
CCOC(=O)CSC1=NC(=O)/C(=C\c2ccc(Cl)cc2)S1 | 66* | 9 | 88* | -172 | -4 | 20 | 0
Cc1cc(C)cc(NC(=S)N2CCC(NC(=O)C3CC3)CC2)c1 | 6 | 6 | 8 | 4 | -10 | -6 | .
SMILES | TRPM1 prom inh | CF NFkB inh | Peg3 prom inh-1 | HIF-2a block | KKLEB tox | Shn3 inh set2 | Peg3 prom inh-2
CCOC(=O)c1cc(-c2csc(-c3cccc(Cl)c3)n2)on1 | 14 | 9 | -4 | 10 | 5 | -14 | .
Nc1c(C(=O)Nc2ccccc2Cl)nnn1-c1ccc2c(c1)OCCO2 | -137 | 20 | -404 | -251 | -2 | -74 | .
CNCC[C@@H](Oc1ccc(C(F)(F)F)cc1)c1ccccc1 | -9 | 14 | 74* | -12 | -21 | 3 | 69*
CN(C)c1ccc(/C=C2\SC(=O)N(CCc3nnc(N)s3)C2=O)cc1 | 83* | -20 | 72* | 58* | -45 | 69 | 54*
CC(C)N1CCc2c(sc(NC(=O)c3nc4ccccc4s3)c2C(N)=O)C1 | -8 | -18 | -39 | -70 | -14 | 12 | .
Nc1ccc(N(CCO)CCO)cc1 | 6 | 6 | 8 | 6 | -3 | 3 | .
COc1ccc(-c2sc3ccccc3c2C#Cc2cncn2C)cc1 | -5 | 17 | 52* | 22 | 0 | 3 | 33
CCN1CCc2c(sc(NC(=O)c3ccc(S(=O)(=O)N4CCCCCC4)cc3)c2C(=O)NC)C1 | 67* | 5 | 71* | 16 | 6 | 11 | 62*
COC(=O)c1ccc(Nc2cc(C)nc3ccc(C)cc23)cc1 | 76* | -9 | 56* | 19 | -7 | 7 | 89*
Cc1onc(-c2ccc(Cl)cc2Cl)c1-c1csc(N/N=C/c2ccccc2Cl)n1 | -8 | 20 | 65* | 28 | -26 | 7 | 37
CC(=O)Nc1cccc(-c2ccnc3c2CC(C)(C(=O)Nc2cccc(C(F)(F)F)c2)O3)c1 (centres undefined) | . | 24 | 52* | 21 | -16 | 23 | 62*
COc1ccc(NC(=O)COC(=O)c2cc3c(s2)CCC3)cc1 | -2 | 13 | 0 | -4 | 1 | 5 | .
COCCCOc1cc(NCc2ccccc2)c2ncn(C(C)C)c2c1 | 56 | -14 | 26 | 18 | 2 | -19 | .
CCOC(=O)c1cnc2c(cnn2C)c1NCCCN(C)C | -1 | -17 | 62* | 1 | 0 | 2 | 56*
CC(C)CC(=NNC(=O)c1ccncc1)c1cc(Cl)ccc1O | 55 | 34 | 64* | 14 | -8 | 85* | 73*
CC(C)CC(N)c1csc(NC(=O)Nc2ccccc2C(C)C)n1 (centres undefined) | . | 9 | 72* | 9 | -8 | 8 | 84*
CCN(CCN(C)C)C(=O)C1CCN(S(=O)(=O)c2c(C)noc2/C=C/c2ccccc2F)CC1 | 45 | 13 | 90* | -2 | -4 | -8 | 51*
COc1ccc(NS(=O)(=O)c2cc(C(=O)N3CCN(C/C=C/c4ccccc4)CC3)ccc2C)cc1 | 5 | 11 | 21 | -2 | -14 | -21 | .
O=c1nc(Nc2ccc(Br)cc2)sc2ccc([N+](=O)[O-])cc12 | -6 | 2 | 16 | -48 | -14 | 7 | .
C/C(=N\NC(=O)c1c[nH]c2ccccc12)c1ccccn1 | -9 | -13 | -80 | -237 | -3 | 69 | .
